Source: PubChem BioAssay (Tox21)
Results filed as inconclusive are left out. A number with no mark means an inactive call. The source made the active and inactive calls. The call rests on the fitted dose curve.

Assay: Nuclear factor erythroid 2-related factor 2/antioxidant responsive element (Nrf2/ARE) small molecule agonists: luciferase reporter gene qHTS assay in human keratinocytes (AID 1919969); further: nearly all actives have a fitted effect of over 35% in size
Conditions: KeratinoSens HaCaT ARE-luciferase, luminescence, 24 h; series mostly up to 92.4 µM; activity, positive = activation: at the top concentration
Excerpt: National Center for Advancing Translational Sciences [NCATS]
Division of Preclinical Innovation [DPI]
U.S. Environmental Protection Agency [EPA]
National Institutes of Environmental Health Sciences [NIEHS]
National Toxicology Program [NTP]
U.S. Food and Drug Administration [FDA]
Oxidative stress has been implicated in the pathogenesis of a variety of diseases ranging from cancer to neurodegeneration. The antioxidant response element (ARE) signaling pathway plays an important role in the amelioration of oxidative stress. The KeratinoSens (Givaudan, Switzerland) is an in vitro test method which quantifies luciferase induction as a measure of activation of Keap1-Nrf2-antioxidationt/electrophile response element (ARE) dependant pathway in HaCaT human keratinocytes stably transfected with a selectable plasmid. The KeratinoSens assay is a cell-based assay with a reporter cell line to detect potential skin sensitizers by their ability to induce the Nrf2/ARE-response. The activation of the report gene under culture conditions can be detected by ONE-Glo Luciferase Assay System (Promega, Madison, WI). This cell line has been used to screen the Tox21 10K compound library to identify agonists that induce oxidative stress. The cytotoxicity of the Tox21 compound library against the KS-ARE cell line was tested in parallel by measuring the cell viability using CellTiter- Fluor assay system (Promega, Madison, WI) in the same wells.
HaCaT derived cell line KeratinoSens were dispensed at 1,500 cells/5uL/well in 1536-well white wall/solid bottom plates using a Multidrop Combi (ThermoFisher Scientific, Waltham, MA) dispenser. After the assay plates were incubated at 37 C/5% CO2 for 5 h, 23 nL of compounds dissolved in DMSO, positive controls or DMSO only was transferred to the assay plate by a pintool workstation (Kalypsys, San Diego, CA). The plates were incubated at 37 C/5% CO2 for 23 h, followed by addition of 1uL/well of CellTiter-Fluor reagent into the assay plates using a Flying Reagent Dispenser (Aurora Discovery, San Diego, CA) for cell viability readout that measures cytotoxicity. After 1 h incubation at 37 C/5% CO2 the fluorescence intensity was measured using a ViewLux (PerkinElmer, Shelton, CT) plate reader. Then 4uL/well of One-Glo were added using a Flying Reagent Dispenser. After the plates were incubated at room temperature for 30 min, the luminescence intensity in the assay plates was measured using ViewLux plate reader.
On the % scale 0 is the no-effect control and ±100 the full control effect; potency means the concentration at half of the fitted maximal effect.

Compound	activity, positive = activation	Potency
CC(=O)CC(=O)Nc1ccc(C)cc1C	-12.5%	–
CC(C)CC(=O)C1C(=O)c2ccccc2C1=O	12.4%	–
CC1(C)Cc2cccc(N)c2O1	-6.27%	–
C=CC(=O)OCCCl	12.7%	–
CC/C=C\CCOC(=O)c1ccccc1O	9.61%	–
C=C(C)C(=O)OCC(C)(C)COC(=O)C(=C)C	2.08%	–
OCCCO	-4.16%	–
CCOC(=O)CCc1ccccc1	-4.06%	–
NCCCC[C@H](N[C@@H](CCc1ccccc1)C(=O)O)C(=O)N1CCC[C@H]1C(=O)O	-1.58% [at 42.5 µM]	–
CC1=CC(=O)CC(C)(C)C1=O	-8.8%	–
c1ccc(CCNc2nc(-c3ccccc3)cs2)cc1	–	0.596 µM (active)
CCCSS/C(CCO)=C(\C)N(C=O)Cc1cnc(C)nc1N	–	29.8 µM (active)
O=[N+]([O-])c1ccc(CO)cc1	-0.389%	–
C/C=C(\C)C#N	-0.13%	–
CCCCC/C=C/CC1CC(=O)OC1=O (stereo not given)	-9.51%	–
CN1CCCCC1CCN1c2ccccc2Sc2ccc(S(C)=O)cc21 (stereo not given)	1.86% [at 42.5 µM]	–
Cc1cc(OI)c(C(C)C)cc1-c1cc(C(C)C)c(OI)cc1C	5.65% [at 42.5 µM]	–
CCCCN(CCCC)C(C(N)=O)c1ccc(OC)cc1 (stereo not given)	-8.48% [at 42.5 µM]	–
CC(=O)Oc1ccc(C2(c3ccc(OC(C)=O)cc3)C(=O)Nc3ccccc32)cc1	–	0.266 µM (active)
Cc1cc(F)ccc1-c1cc(N2CC[C@@H](O)[C@H]2CO)ncc1N(C)C(=O)C(C)(C)c1cc(C(F)(F)F)cc(C(F)(F)F)c1	-43%	–

Compound	activity, positive = activation	Potency
O=C1c2ccccc2C(=O)C1c1ccc2ccccc2n1	–	1.21 µM (active)
CCc1cc(Cc2cc(CC)cc(C(C)(C)C)c2O)c(O)c(C(C)(C)C)c1	-45.9%	–
CCOC(=O)CC(C)O (stereo not given)	-11.1%	–
C=CCN1CCc2nc(N)sc2CC1	-4.12% [at 42.5 µM]	–
CC(C)OC(=O)c1cc2c(OCC(O)CNC(C)(C)C)cccc2[nH]1 (stereo not given)	-15.1% [at 42.5 µM]	–
CCc1ccc(CC)cc1	-4.01%	–
CC(=O)C1CCCCC1=O (stereo not given)	6%	–
O=C(NCCc1c[nH]c2ccccc12)c1cccnc1	15.3% [at 42.5 µM]	–
Cc1cccc(C)c1C	3.38%	–
CCS(=O)(=O)CCn1c([N+](=O)[O-])cnc1C	0.707% [at 42.5 µM]	–
COC(=O)c1ccc(I)cc1S(=O)(=O)NC(=O)Nc1nc(C)nc(OC)n1	-4.93%	–
Cc1c(Cn2ccnc2)c2ccccc2n1CCC(=O)O	-2.42% [at 42.5 µM]	–
CCN1CCC[C@H]1CNC(=O)c1cc(S(N)(=O)=O)ccc1OC	-0.158% [at 42.5 µM]	–
C[N+]1(C)CCCC(OC(=O)C(O)(c2ccccc2)c2ccccc2)C1 (stereo not given)	-0.185% [at 42.5 µM]	–
Oc1cccc(O)c1O	-3.42%	–
Nc1cc(C(F)(F)F)ccc1S	–	13.3 µM (active)
COc1cc2c(cc1N)oc1ccccc12	–	62.4 µM (active)
CCOC(=O)[C@H](C)O	1.61%	–
CCCCCCOC(=O)CCCCC(=O)OCCCCCC	-0.744%	–
CC/C=C\CCCCO	-13.9%	–
